# The supplement of paper PMC6411743
# ± gives the standard deviation of the averaged measurements. Targets with the largest changes are over-represented here; the source holds about 6,500 in all.
# Experiments:
# Assay in all cases: NP40-soluble protein abundance relative to vehicle (solubility fold change) (ratio); higher = more soluble protein in presence of ATP
# [1] = target: T1, A6NG45|Q13162 (UniProt Q13162)
# T1 sequence (whole entry): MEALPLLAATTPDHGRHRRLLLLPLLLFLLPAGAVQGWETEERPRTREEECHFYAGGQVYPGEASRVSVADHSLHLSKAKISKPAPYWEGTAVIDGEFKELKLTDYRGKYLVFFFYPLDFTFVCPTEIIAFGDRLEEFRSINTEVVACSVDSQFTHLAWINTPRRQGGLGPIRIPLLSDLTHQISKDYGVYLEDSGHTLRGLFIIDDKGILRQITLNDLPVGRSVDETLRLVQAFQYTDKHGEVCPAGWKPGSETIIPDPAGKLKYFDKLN
# How it was run: (§1)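 Jurkat crude lysate (Dounce-homogenised) was treated with eight concentrations from 0.1 to 10 mM for 10 min at room temperature, then 3 min at 37 °C. It was solubilised with 0.8% NP40 and benzonase (60 min, 4 °C) and ultracentrifuged, and the supernatant was TMT-labelled for LC-MS/MS. Intensities were vsn-normalised, and the value is the fold change against the NP40-processed vehicle per replicate, from three independent experiments.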
# [2] = target: T2, E7ET89|Q86UW9|Q86UW9-2 (UniProt Q86UW9)
# T2 sequence (whole entry): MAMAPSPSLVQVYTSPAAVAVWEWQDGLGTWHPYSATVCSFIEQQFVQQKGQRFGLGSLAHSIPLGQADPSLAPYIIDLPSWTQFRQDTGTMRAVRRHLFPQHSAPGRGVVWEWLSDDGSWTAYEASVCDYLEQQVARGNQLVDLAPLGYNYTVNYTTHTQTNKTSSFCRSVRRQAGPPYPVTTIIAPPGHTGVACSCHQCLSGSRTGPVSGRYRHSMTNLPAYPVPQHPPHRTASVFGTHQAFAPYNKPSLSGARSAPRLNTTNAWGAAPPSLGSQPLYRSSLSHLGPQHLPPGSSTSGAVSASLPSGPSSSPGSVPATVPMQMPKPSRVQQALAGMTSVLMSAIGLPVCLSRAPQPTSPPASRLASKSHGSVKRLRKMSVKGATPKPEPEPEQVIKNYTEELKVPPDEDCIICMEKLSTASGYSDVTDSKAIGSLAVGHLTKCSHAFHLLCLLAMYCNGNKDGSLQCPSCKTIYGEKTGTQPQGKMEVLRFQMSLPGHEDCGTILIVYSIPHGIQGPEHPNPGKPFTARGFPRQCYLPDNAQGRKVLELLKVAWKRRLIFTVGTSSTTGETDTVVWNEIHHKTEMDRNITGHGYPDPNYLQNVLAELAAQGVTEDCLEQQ
# How it was run: as §1
# [3] = target: T3, F5GY05|A0A0D9SEJ5|Q96EK7 (UniProt Q96EK7)
# T3 sequence (whole entry): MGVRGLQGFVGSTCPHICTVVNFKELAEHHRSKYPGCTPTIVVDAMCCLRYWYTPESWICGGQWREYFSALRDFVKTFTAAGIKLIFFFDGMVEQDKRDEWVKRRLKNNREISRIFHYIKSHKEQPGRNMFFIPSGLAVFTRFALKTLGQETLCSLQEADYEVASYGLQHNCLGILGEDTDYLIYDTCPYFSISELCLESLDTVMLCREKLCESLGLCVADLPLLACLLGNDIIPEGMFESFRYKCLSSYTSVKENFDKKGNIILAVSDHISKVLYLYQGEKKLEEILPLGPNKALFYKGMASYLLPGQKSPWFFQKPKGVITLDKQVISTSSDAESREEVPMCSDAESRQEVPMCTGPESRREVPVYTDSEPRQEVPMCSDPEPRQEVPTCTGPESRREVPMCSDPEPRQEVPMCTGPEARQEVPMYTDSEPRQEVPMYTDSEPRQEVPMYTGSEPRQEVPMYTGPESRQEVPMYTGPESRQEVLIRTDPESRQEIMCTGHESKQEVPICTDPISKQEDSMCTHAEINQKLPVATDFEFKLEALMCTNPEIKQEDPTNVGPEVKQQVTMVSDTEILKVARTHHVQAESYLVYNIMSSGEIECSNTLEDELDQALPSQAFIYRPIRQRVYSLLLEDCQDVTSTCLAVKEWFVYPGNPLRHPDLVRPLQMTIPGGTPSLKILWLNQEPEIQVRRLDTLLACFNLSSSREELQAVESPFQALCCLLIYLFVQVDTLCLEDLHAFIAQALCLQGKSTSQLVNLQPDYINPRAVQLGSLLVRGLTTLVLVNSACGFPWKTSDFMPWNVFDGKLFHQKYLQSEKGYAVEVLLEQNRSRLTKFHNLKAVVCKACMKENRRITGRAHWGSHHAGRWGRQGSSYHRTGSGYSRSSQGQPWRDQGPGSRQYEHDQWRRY
# How it was run: as §1
# [4] = target: T4, F5H514|O95267|O95267-2 (UniProt O95267)
# T4 sequence (whole entry): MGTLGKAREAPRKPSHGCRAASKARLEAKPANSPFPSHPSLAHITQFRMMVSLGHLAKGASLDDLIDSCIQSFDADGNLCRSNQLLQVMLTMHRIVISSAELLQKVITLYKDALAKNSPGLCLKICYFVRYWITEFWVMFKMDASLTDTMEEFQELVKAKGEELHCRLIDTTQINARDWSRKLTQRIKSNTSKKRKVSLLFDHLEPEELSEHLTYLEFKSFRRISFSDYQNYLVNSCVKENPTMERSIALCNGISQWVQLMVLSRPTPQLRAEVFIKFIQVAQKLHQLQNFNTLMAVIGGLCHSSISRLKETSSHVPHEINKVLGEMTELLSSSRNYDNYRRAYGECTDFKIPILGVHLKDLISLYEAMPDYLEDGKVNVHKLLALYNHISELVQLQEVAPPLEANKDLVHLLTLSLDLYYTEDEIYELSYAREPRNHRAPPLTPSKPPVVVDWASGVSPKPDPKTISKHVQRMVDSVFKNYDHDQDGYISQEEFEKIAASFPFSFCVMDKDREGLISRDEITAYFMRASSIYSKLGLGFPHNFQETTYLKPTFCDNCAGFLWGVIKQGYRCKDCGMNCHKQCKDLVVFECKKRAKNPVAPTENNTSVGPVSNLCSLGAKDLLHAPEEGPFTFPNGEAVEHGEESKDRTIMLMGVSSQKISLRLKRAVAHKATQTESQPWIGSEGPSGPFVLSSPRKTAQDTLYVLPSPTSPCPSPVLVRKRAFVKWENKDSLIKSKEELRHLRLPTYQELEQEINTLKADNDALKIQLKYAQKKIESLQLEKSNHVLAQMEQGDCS
# How it was run: as §1
# [5] = target: T5, I3L0H8|Q9NUU7|Q9NUU7-2 (UniProt Q9NUU7)
# T5 sequence (whole entry): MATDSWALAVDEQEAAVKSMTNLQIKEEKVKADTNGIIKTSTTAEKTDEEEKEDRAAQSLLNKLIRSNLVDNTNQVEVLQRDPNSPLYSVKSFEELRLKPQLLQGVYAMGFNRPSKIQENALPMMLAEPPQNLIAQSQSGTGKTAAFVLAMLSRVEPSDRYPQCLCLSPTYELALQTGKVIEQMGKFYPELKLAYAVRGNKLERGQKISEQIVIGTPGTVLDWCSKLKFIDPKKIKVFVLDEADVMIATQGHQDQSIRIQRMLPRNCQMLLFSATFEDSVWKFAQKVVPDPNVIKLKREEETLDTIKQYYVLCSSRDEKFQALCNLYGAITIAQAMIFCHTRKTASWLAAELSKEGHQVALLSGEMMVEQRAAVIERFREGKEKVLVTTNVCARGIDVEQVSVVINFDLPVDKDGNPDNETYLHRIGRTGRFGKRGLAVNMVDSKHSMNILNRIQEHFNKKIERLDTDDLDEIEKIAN
# How it was run: as §1
# [6] = target: T6, J3KPS0|Q9NXW2 (UniProt Q9NXW2)
# T6 sequence (whole entry): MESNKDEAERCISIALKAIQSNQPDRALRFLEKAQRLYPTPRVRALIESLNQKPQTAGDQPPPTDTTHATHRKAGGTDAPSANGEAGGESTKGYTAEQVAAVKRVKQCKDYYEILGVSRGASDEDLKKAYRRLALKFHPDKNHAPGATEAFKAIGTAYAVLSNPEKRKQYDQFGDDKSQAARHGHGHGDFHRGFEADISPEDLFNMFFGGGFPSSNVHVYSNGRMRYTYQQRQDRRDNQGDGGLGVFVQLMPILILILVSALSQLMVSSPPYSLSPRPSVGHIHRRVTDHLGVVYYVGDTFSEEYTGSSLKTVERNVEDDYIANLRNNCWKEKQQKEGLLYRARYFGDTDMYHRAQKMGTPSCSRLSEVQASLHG
# How it was run: as §1
# [7] = target: T7, SNAP23 (UniProt O00161)
# T7 sequence (whole entry): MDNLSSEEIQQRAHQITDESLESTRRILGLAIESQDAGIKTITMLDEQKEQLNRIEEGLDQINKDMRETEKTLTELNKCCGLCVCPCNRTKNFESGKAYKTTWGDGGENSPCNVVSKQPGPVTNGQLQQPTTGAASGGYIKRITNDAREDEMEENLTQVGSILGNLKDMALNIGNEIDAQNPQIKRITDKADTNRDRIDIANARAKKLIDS
# How it was run: as §1
# [8] = target: T8, UniProt O14966|O14966-2
# T8 sequence (whole entry): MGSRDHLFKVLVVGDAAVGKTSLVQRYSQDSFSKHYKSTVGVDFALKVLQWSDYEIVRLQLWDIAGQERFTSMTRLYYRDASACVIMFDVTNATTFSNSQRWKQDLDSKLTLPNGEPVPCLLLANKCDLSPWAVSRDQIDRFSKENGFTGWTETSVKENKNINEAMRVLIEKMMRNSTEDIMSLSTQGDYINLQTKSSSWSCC
# How it was run: as §1
structure (smiles),measurement,setting,value
Nc1ncnc2c1ncn2[C@@H]1O[C@H](COP(=O)(O)OP(=O)(O)OP(=O)(O)O)[C@@H](O)[C@H]1O [adenosine triphosphate],NP40-soluble protein abundance,[1]; concentration: 1mM,1.07 ± 0.057
same,NP40-soluble protein abundance,[1]; concentration: 2mM,1.01 ± 0.042
same,NP40-soluble protein abundance,[1]; concentration: 4mM,0.975 ± 0.041
same,NP40-soluble protein abundance,[1]; concentration: 6mM,0.953 ± 0.07
same,NP40-soluble protein abundance,[1]; concentration: 8mM,1.03 ± 0.034
same,NP40-soluble protein abundance,[1]; concentration: 10mM,0.992 ± 0.033
same,NP40-soluble protein abundance,[2]; concentration: 1mM,0.936 ± 0.2
same,NP40-soluble protein abundance,[2]; concentration: 2mM,1.09 ± 0.15
same,NP40-soluble protein abundance,[2]; concentration: 4mM,1.05 ± 0.11
same,NP40-soluble protein abundance,[2]; concentration: 6mM,1.04 ± 0.039
same,NP40-soluble protein abundance,[2]; concentration: 8mM,1.03 ± 0.086
same,NP40-soluble protein abundance,[2]; concentration: 10mM,1.04 ± 0.035
same,NP40-soluble protein abundance,[3]; concentration: 1mM,1.03 ± 0.013
same,NP40-soluble protein abundance,[3]; concentration: 2mM,1.0493 ± 0.001
same,NP40-soluble protein abundance,[3]; concentration: 4mM,1.07 ± 0.017
same,NP40-soluble protein abundance,[3]; concentration: 6mM,1.06 ± 0.06
same,NP40-soluble protein abundance,[3]; concentration: 8mM,1.07 ± 0.02
same,NP40-soluble protein abundance,[3]; concentration: 10mM,1.08 ± 0.052
same,NP40-soluble protein abundance,[4]; concentration: 1mM,1.04 ± 0.12
same,NP40-soluble protein abundance,[4]; concentration: 2mM,1.09 ± 0.046
same,NP40-soluble protein abundance,[4]; concentration: 4mM,1.19 ± 0.15
same,NP40-soluble protein abundance,[4]; concentration: 6mM,1.21 ± 0.13
same,NP40-soluble protein abundance,[4]; concentration: 8mM,1.14 ± 0.065
same,NP40-soluble protein abundance,[4]; concentration: 10mM,1.24 ± 0.15
same,NP40-soluble protein abundance,[5]; concentration: 1mM,1.03 ± 0.02
same,NP40-soluble protein abundance,[5]; concentration: 2mM,1.03 ± 0.028
same,NP40-soluble protein abundance,[5]; concentration: 4mM,1 ± 0.03
same,NP40-soluble protein abundance,[5]; concentration: 6mM,1.02 ± 0.058
same,NP40-soluble protein abundance,[5]; concentration: 8mM,1.02 ± 0.012
same,NP40-soluble protein abundance,[5]; concentration: 10mM,1.02 ± 0.013
same,NP40-soluble protein abundance,[6]; concentration: 1mM,0.902 ± 0.035
same,NP40-soluble protein abundance,[6]; concentration: 2mM,0.898 ± 0.056
same,NP40-soluble protein abundance,[6]; concentration: 4mM,0.867 ± 0.058
same,NP40-soluble protein abundance,[6]; concentration: 6mM,0.846 ± 0.12
same,NP40-soluble protein abundance,[6]; concentration: 8mM,0.845 ± 0.11
same,NP40-soluble protein abundance,[6]; concentration: 10mM,0.833 ± 0.1
same,NP40-soluble protein abundance,[7]; concentration: 1mM,0.944 ± 0.077
same,NP40-soluble protein abundance,[7]; concentration: 2mM,0.947 ± 0.024
same,NP40-soluble protein abundance,[7]; concentration: 4mM,0.943 ± 0.021
same,NP40-soluble protein abundance,[7]; concentration: 6mM,1 ± 0.061
same,NP40-soluble protein abundance,[7]; concentration: 8mM,0.921 ± 0.02
same,NP40-soluble protein abundance,[7]; concentration: 10mM,0.883 ± 0.03
same,NP40-soluble protein abundance,[8]; concentration: 1mM,0.995 ± 0.072
same,NP40-soluble protein abundance,[8]; concentration: 2mM,1.01 ± 0.075
same,NP40-soluble protein abundance,[8]; concentration: 4mM,0.958 ± 0.099
same,NP40-soluble protein abundance,[8]; concentration: 6mM,1.03 ± 0.09
same,NP40-soluble protein abundance,[8]; concentration: 8mM,0.99 ± 0.1
same,NP40-soluble protein abundance,[8]; concentration: 10mM,1.01 ± 0.04
